From PubChem BioAssay AID504832 (National Center for Advancing Translational Sciences (NCATS), 2011)
The whole screen tested about 310,000 compounds, of which about 18,000 (5.8%) were called active. Roughly 22% stayed inconclusive and do not appear here. This is one part of a sample in which actives are shown more often than they occur. Calls follow the shape of the dose curve; as a rule, active = well fitted inhibition curve with a large enough effect; inconclusive = small, poorly fitted or top-dose-only effect, or another doubt; inactive = no such curve, though single readings can be large or run the other way.

experiment: Primary qHTS for delayed death inhibitors of the malarial parasite plastid, 48 hour incubation; settings: P. falciparum luciferase growth in erythrocytes; series mostly up to 28.7 µM; activity change, negative = inhibition: at the top concentration
In short: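 Firefly luciferase activity from engineered P. falciparum reports growth; inhibitors lower the luminescent signal. Cultures contained 2% hematocrit erythrocytes at 0.1% final parasitemia.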
% is scaled to controls: 0 for no effect and ±100 for the full control effect; potency is read from the fitted curve at half-maximal effect.

| Compound | activity change, negative = inhibition | Potency |
| --- | --- | --- |
| CCOc1ccc(S(=O)(=O)N2CCN(C(=S)NCC3CCCO3)CC2)cc1 (centres undefined) |  | 5.22 µM (active) |
| CN(C)CCCNC(=S)N1CCC(c2nc3ccccc3[nH]2)CC1 | -3.56% (inactive) |  |
| O=C(c1ccccc1F)N1CCN(S(=O)(=O)c2ccc(Br)cc2)CC1 | 6.16% (inactive) |  |
| C=CCOC(=O)C1=C(C)NC(SCC(=O)OCC)=C(C#N)C1c1ccc(C)cc1 (centres undefined) | 3.68% (inactive) |  |
| CCC(=O)NCCc1nc2ccccc2n1CC | 2.61% (inactive) |  |
| CCCn1c(N)c(N(CCOC)C(=O)C2CCCC2)c(=O)[nH]c1=O | -0.556% (inactive) |  |
| Cn1c(=O)[nH]c(=O)c2c1nc(N1CCCCCC1)n2CC(=O)c1ccccc1 | 8.78% (inactive) |  |
| CCc1ccccc1OCC(=O)Nc1ccc(C)c(S(=O)(=O)N2CCCCCC2)c1 |  | 10.4 µM (active) |
| CCC(=O)Nc1ccc2nc(C)n(Cc3ccccc3Cl)c(=O)c2c1 |  | 13.1 µM (active) |
| Cn1c(=O)n(C)c2cc(S(=O)(=O)N3CCCc4ccccc43)ccc21 | -12.1% (inactive) |  |
| CCOc1cc2[nH]c(=O)n(Cc3ccc(C(=O)NCCCN4CCCC4=O)cc3)c(=O)c2cc1OCC | -6.67% (inactive) |  |
| CCNC(=O)CN(c1ccc(C)cc1)S(=O)(=O)c1ccc(SC)cc1 | -15.6% (inactive) |  |
| CCCCN1C(=O)/C(=C2/Sc3ccc(Cl)cc3N2CC)SC1=S | -9.17% (inactive) |  |
| CCOC(=O)C(Cc1ccccc1)NC(=O)CCC(=O)c1ccc(OC)cc1 (centres undefined) | -19.8% (inactive) |  |
| O=C(NNC(=S)NCc1ccccc1)c1ccc(OC(F)F)cc1 | 6.83% (inactive) |  |
| Cc1nc2cc(-c3ccc(F)cc3)nn2c(N2CCOCC2)c1C | 73.4% (inactive) |  |
| COc1cc(NC(=O)CSc2ccc(-c3cccnc3)nn2)cc(OC)c1 | -21.3% (inactive) |  |
| Cc1ccc(NC(=O)C2CC(=O)N(c3ccc4c(c3)OCCO4)C2)cc1S(=O)(=O)N1CCCCCC1 (centres undefined) |  | 11.7 µM (active) |
| Cc1ccc(OCC(=O)NNC(=S)NCc2ccccc2)cc1 | -6.04% (inactive) |  |
| COc1cc(Cl)ccc1OCc1cc(C(=O)N(C)CCc2c(C)n[nH]c2C)no1 | -19.3% (inactive) |  |
| Cc1cccc(NC(=O)Nc2cccc(Oc3c(F)c(F)c(F)c(F)c3F)c2)c1 |  | 4.15 µM (active) |
| O=C(N/N=C\c1cc2c(cc1Cl)OCO2)c1ccc(Br)s1 | 9.16% (inactive) |  |
| Cc1cc(O)c(C2(O)C(=O)Nc3ccccc32)cc1C (centres undefined) | -8.28% (inactive) |  |
| Cc1ccc(S(=O)(=O)CC(=O)Nc2nnc(C)s2)cc1 | -2.59% (inactive) |  |
| Cc1ccc(-c2cn(S(=O)(=O)c3cccc([N+](=O)[O-])c3)nc2N)cc1 |  | 3.29 µM (active) |
| COc1ccc(C(=O)OCC(=O)c2ccc(Cl)s2)c(OC)c1OC | 9.16% (inactive) |  |

| Compound | activity change, negative = inhibition | Potency |
| --- | --- | --- |
| CC(OC(=O)c1cc2ccccc2o1)C(=O)Nc1ccc(N2CCOCC2)cc1 (centres undefined) | -9.79% (inactive) |  |
| COc1ccc(CNc2ncnc3ccccc23)cc1 | -8.38% (inactive) |  |
| O=C(CSc1ccc(-c2ccc(Br)cc2)nn1)NCC1CCCO1 (centres undefined) | -7.73% (inactive) |  |
| Cc1ccc(NC(=O)C(CC(=O)O)C2CCCO2)c(C)c1 (centres undefined) | 10% (inactive) |  |
| COc1ccc(C)cc1N(CC(=O)NC(C)c1ccccc1)S(C)(=O)=O (centres undefined) | -4.34% (inactive) |  |
| O=c1[nH]c(/C=C\c2cccc(C(F)(F)F)c2)nc(O)c1[N+](=O)[O-] |  | 9.28 µM (active) |
| COCCNC(=O)c1ccc2nc(Cc3ccc(OC)c(OC)c3)oc2c1 | 4.16% (inactive) |  |
| CN(C)CC(O)COc1ccc(C(C)(C)c2ccc(OCC(O)CN(C)C)cc2)cc1 (centres undefined) |  | 5.86 µM (active) |
| CN(CC(=O)Nc1ccc(F)cc1)CC(=O)N1CCCCC1 | 3.47% (inactive) |  |
| CCOc1ccc(NC(=O)CSc2nc3ccccc3c(=O)n2Cc2cccs2)cc1 | 0.231% (inactive) |  |
| CSC(=S)N/N=C/c1c[nH]c2ccccc12 | 17.1% (inactive) |  |
| O=C(Nc1c2c(nn1-c1cccc(Cl)c1)CS(=O)(=O)C2)c1cccs1 | -0.404% (inactive) |  |
| CCN(CC)c1ccc([N+](=O)[O-])cc1C(=O)O | -8.48% (inactive) |  |
| O=C(N/N=C/c1ccc([N+](=O)[O-])o1)c1cccc(S(=O)(=O)N2CCOCC2)c1 |  | 3.7 µM (active) |
| C[n+]1cc(-c2ccccc2)oc1-c1ccccc1 | 79.7% (inactive) |  |
| COc1ccc(N(CC(=O)N2CCOCC2)S(=O)(=O)c2ccccc2)cc1Cl | -1.91% (inactive) |  |
| CCCNC(=O)c1onc(CSc2ccc(F)cc2)c1C(=O)NC(C)C |  | 9.28 µM (active) |
| O=C(Nc1ccccc1C(=O)N1CCCCC1)c1ccco1 | 19.7% (inactive) |  |
| Cc1[nH]c2ccc(C(=O)N3CCN(C)CC3)cc2c1C | 37.8% (inactive) |  |
| CC(C)(C)NC(=O)NCc1ccco1 | 13.8% (inactive) |  |
| COc1ccc(CN(C)C(=O)Cc2c[nH]c3ccccc23)c(OC)c1OC | 13.9% [at 0.00184 µM] (inactive) |  |
| CN1CCc2cc3c(cc2[C@H]1[C@@H]1OC(=O)c2c1ccc1c2OCO1)OCO3 | -8.96% (inactive) |  |
| O=C(NNC(=O)c1csc(-c2cccnc2)n1)Nc1ccc(Cl)cc1 |  | 8.28 µM (active) |
| COCc1ccc(CN2CCC(Oc3ccc(C(=O)NCc4ccccn4)cc3)CC2)o1 | -17.3% (inactive) |  |
| Cc1cc(C)c(C)c(S(=O)(=O)Nc2ccc(O)cc2)c1C |  | 7.38 µM (active) |
| Cc1cc(C)cc(Oc2nc3c(C)cccn3c(=O)c2/C=C(\C#N)C(=O)NC2CCS(=O)(=O)C2)c1 (centres undefined) |  | 13.1 µM (active) |

| Compound | activity change, negative = inhibition | Potency |
| --- | --- | --- |
| CN(C)CC/C=C1\c2ccccc2CSc2ccccc21 |  | 10.4 µM (active) |
| O=C(CSc1n[nH]c(=O)n1-c1ccccc1)Nc1ccccc1C(F)(F)F | -17.8% (inactive) |  |
| Cc1ccc(C(=O)Nc2ccc3c(c2)OCO3)cc1S(=O)(=O)N1CCCCC1 | -24.7% (inactive) |  |
| CCOc1ccc(CN2CCNC(=O)C2CC(=O)NCCCC2CCCC2)cc1 (centres undefined) | 13.3% (inactive) |  |
| O=C(CSc1ncccn1)N1CCCC1 | 15.9% (inactive) |  |
| Cc1ccc(S(=O)(=O)n2cccc2CO)cc1 | 17.4% (inactive) |  |
| NC(=O)C(Cc1ccccc1)NC(=O)C12CC3CC(CC(C3)C1)C2 (centres undefined) | -3.22% (inactive) |  |
| CCOC(=O)N1CCN(CCC(=O)Nc2ccccc2)CC1 | -15.3% (inactive) |  |
| Cc1cc(NC(=O)CCS(=O)(=O)c2ccc(F)cc2)no1 | -24.6% (inactive) |  |
| COc1cccc(C(C(=O)NC2CCCC2)N(C(=O)c2ccco2)c2cccc(C(C)=O)c2)c1OC (centres undefined) |  | 1.85 µM (active) |
| COc1cccc(CNC(=O)CCC2CCCN(C(=O)c3ccc(F)c(Cl)c3)C2)c1 (centres undefined) | -19% (inactive) |  |
| O=C(NCc1cccs1)c1ccc(CS(=O)Cc2ccccc2Cl)o1 (centres undefined) | 14.7% (inactive) |  |
| CCC(Cc1ccccc1)NS(=O)(=O)c1ccc2c(c1)NC(=O)CS2 (centres undefined) | 3.04% (inactive) |  |
| Nc1c(N(CCCO)C(=O)C2CCCC2)c(=O)[nH]c(=O)n1Cc1ccccc1 | 3.41% (inactive) |  |
| COc1cnc(-c2ccccn2)nc1Oc1ccc(C(C)(C)C)cc1 |  | 1.65 µM (active) |
| COc1cc(/C=C2\CCCc3c2nc2ccccc2c3C(=O)O)cc(Cl)c1O | 7.14% (inactive) |  |
| COc1ccc(OC)c(NC(=O)C2CCCN2S(=O)(=O)c2cccc3nsnc23)c1 (centres undefined) | 0% (inactive) |  |
| O=S(=O)(c1ccc2c(c1)OCCO2)N1CCc2ccccc21 | -4.28% (inactive) |  |
| CCOC(=O)c1sc(NC(=O)CSc2nc3c(c(=O)n2-c2ccccc2)SCC3)c(C(=O)OCC)c1C |  | 1.65 µM (active) |
| COc1cc(C(=O)N2CCN(C3CCC(C)CC3)CC2)cc(OC)c1OC (centres undefined) | -13.2% (inactive) |  |
| Cc1ccc(N(CC(=O)NC2CCCCC2)C(=O)CCCC(=O)Nc2ccccn2)c(C)c1 | -13% (inactive) |  |
| COc1ccc(-c2nn(-c3ccccc3)cc2CN2CCCO2)c(F)c1 | 0.912% (inactive) |  |
| CSc1ncccc1C(=O)NCc1ccccc1Cl | 14.7% (inactive) |  |
| COc1ccc(N2CC(NS(=O)(=O)c3ccc4ccccc4c3)CC2=O)cc1 (centres undefined) | 9.04% (inactive) |  |
| CCC(C)N(C(=O)Cn1nc(C)c([N+](=O)[O-])c1C)C1CCS(=O)(=O)C1 (centres undefined) | 5.42% (inactive) |  |
| COc1ccc(/C=C/C(=O)c2cc(Br)ccc(=O)c2O)cc1 |  | 13.1 µM (active) |

| Compound | activity change, negative = inhibition | Potency |
| --- | --- | --- |
| CC1CCCN(C(=O)CN2C(=O)c3ccccc3S2(=O)=O)C1 (centres undefined) | 270% (inactive) |  |
| CC1CN(S(=O)(=O)c2cccc(C(F)(F)F)c2)CN1C(=O)N1CCOCC1 (centres undefined) | 29% (inactive) |  |
| O=C(NNC(=O)c1cccnc1)Nc1ccccc1 | -5.94% (inactive) |  |
| N#CC1=C(SCc2ccccc2)NC(=O)C(C#N)C12CCCC2 (centres undefined) | 5.15% (inactive) |  |
| Cc1cc(NC(=O)CCC(=O)N(c2ccccc2)C(C(=O)NC2CCCC2)c2ccncc2)no1 (centres undefined) | -15% (inactive) |  |
| CCOc1ccc(OCC(=O)Nc2c3c(nn2C(C)(C)C)CS(=O)(=O)C3)cc1 | 1.09% (inactive) |  |
| Cc1cc(C)n(-c2cc(Oc3ccccc3)ncn2)n1 | 10.9% (inactive) |  |
| CCOc1ccc(N(CC(=O)NCC2CCCO2)S(=O)(=O)c2ccc(C)cc2)cc1 (centres undefined) | 19.1% (inactive) |  |
| Cc1ccc(CNCc2ccc3c(c2)OCO3)c(C)c1 | 3.76% (inactive) |  |
| Cc1nc2ccccc2c2oc(C(=O)NCC3CCCO3)cc12 (centres undefined) | 2.28% (inactive) |  |
| O=C(CN1CCC(NC(=O)C2CC2)CC1)Nc1ccccc1[N+](=O)[O-] | -7.39% (inactive) |  |
| CCN1CCN(c2ccc(S(=O)(=O)N3CCCCC3)cc2NC(=O)Cc2c(Cl)cccc2Cl)CC1 | -11.9% (inactive) |  |
| O=C(CNC(=O)c1cccs1)N/N=C/c1cccc(Br)c1 | 5.15% (inactive) |  |
| Cc1ccc(-n2c(SCC(=O)N/N=C/C=C/c3ccccc3[N+](=O)[O-])nc3ccccc3c2=O)cc1 |  | 13.1 µM (active) |
| CC(=O)Nc1ccc(NC(=O)CCCNC(=O)c2ccc(Cl)cc2)cc1 | 5.13% (inactive) |  |
| O=c1c2ccccc2nc(CSc2nnnn2-c2ccccc2)n1-c1ccccc1 | 21.2% (inactive) |  |
| COc1ccc(-c2csc(NC(=O)COC(=O)Cc3ccc(Cl)cc3Cl)n2)cc1 | 184% (inactive) |  |
| O=C(c1[nH]ncc1-c1ccc(Cl)cc1)C1CO1 (centres undefined) |  | 7.38 µM (active) |
| O=C(COc1ccccc1)NCCc1nc2ccccc2[nH]1 | 6.88% (inactive) |  |
| CC(C)C(c1nnnn1C1CCCC1)N1CCN(c2ccccc2F)CC1 (centres undefined) | 8.47% (inactive) |  |
| COc1cc(CC(=O)N2CCC(n3nccc3NC(=O)C3CC3)CC2)cc(OC)c1OC | 41.4% (inactive) |  |
| Cc1c(Cl)cccc1NC(=S)NCC(O)c1ccccc1 (centres undefined) | -13.2% (inactive) |  |
| Cc1c(Cl)c([N+](=O)[O-])nn1CC(=O)NCCCN1CCOCC1 | 24% (inactive) |  |
| CSc1nccc(NC(=O)c2ccc(C(C)(C)C)cc2)n1 | 26.8% (inactive) |  |
| CN(C)S(=O)(=O)c1cccc(NC(=O)Cc2ccsc2)c1 | -7.53% (inactive) |  |
| O=C(CNC(=O)c1ccc(Br)o1)NCC1CCCO1 (centres undefined) | 24.5% (inactive) |  |
